# Compound activity as filed in PubChem BioAssay.
# NLRP3 yeast inh: NALP3 inhibition in yeast. inhibition, % at 10 µM. hit rate 0.39% among 330,000. AID 2825. Yeast reconstituted NLRP3/ASC/caspase-1, beta-gal luminescence, 24 h;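 active means inhibition of 50% or more; inactive means inhibition below 50%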
# tim10-1 inh: tim10-1 yeast growth inhibition; AID 463190; S. cerevisiae tim10-1 ts strain growth, BacTiter-Glo, 24 h; hit rate 2.2% among 330,000; inhibition, % at 20 µM;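 active means inhibition of at least 40%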;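 further: mutant grown at 25 °C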
# CR mimetic SO: lowers age-related superoxide in aged yeast cells; S. cerevisiae aged cells, superoxide DHE fluorescence; hits give low values; superoxide response (% of plate mean), % at 10 µM; hit rate 0.18% among 330,000; AID 2690;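 active means superoxide response under a set limit, about three screen SD below normal, cut at about 65% in these data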;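 further: yeast aged for seven days with compound at 30 °C before DHE staining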
# TIM10 inh: TIM10 yeast growth inhibition; S. cerevisiae TIM10 strain growth, BacTiter-Glo luminescence, 24 h; hit rate 1.4% among 330,000; inhibition, % at 10 µM;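 active means inhibition of 40% or more at the single tested concentration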;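 further: wild-type TIM10 isogenic control strain grown at permissive 25 °C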
# tim23-1 inh: tim23-1 yeast growth inhibition; inhibition, % at 20 µM; S. cerevisiae tim23-1 growth, BacTiter-Glo luminescence, 24 h; hit rate 1.3% among 330,000;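 active means growth inhibition of the mutant yeast at or above 50%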;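 further: temperature-sensitive mutant grown at 25 °C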
# tim10-1 conf: confirmation of tim10-1 mutant yeast growth inhibitors. shares compounds with tim10-1 inh. hit rate 56% among 7,400. inhibition, % at 20 µM. AID 463213. S. cerevisiae tim10-1 ts strain growth, BacTiter-Glo, 24 h;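 active means inhibition of yeast growth at or above a set limit in either of two repeat tests at 20 µM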;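 further: tim10-1 mutant grown at permissive 25 °C to find synthetic lethal compounds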
# TIM10 conf: confirmation of TIM10 yeast growth inhibitors. shares compounds with TIM10 inh. S. cerevisiae tim10 strain growth, BacTiter-Glo luminescence, 24 h. inhibition, % at 10 µM. hit rate 63% among 4,600. AID 463215;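 active means inhibition of yeast growth at or above a set limit in either of two replicates at 10 µM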; further: this counterscreen used the strain with wild-type TIM10
# tim23-1 confirm: confirmation of tim23-1 mutant yeast growth inhibitors. shares compounds with tim23-1 inh. S. cerevisiae tim23-1 growth, BacTiter-Glo luminescence, 24 h. hit rate 83% among 4,400. AID 463218. inhibition, % at 20 µM;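 active means inhibition above about 39% in either of two replicate wells at 20 µM, limit read from the data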;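 further: temperature-sensitive tim23-1 mutant grown at 25 °C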
# A number is an active result; – = inactive; · = no result given. A selection: hits, their analogues and other compounds. The true share with any hit is near 3.8%.
SMILES,NLRP3 yeast inh,tim10-1 inh,CR mimetic SO,TIM10 inh,tim23-1 inh,tim10-1 conf,tim23-1 confirm,others
O=C1C=CC(=O)N1c1cccc(-c2ccccc2)c1,–,95,–,95,51,98,98,TIM10 conf=99
O=C(CC1Nc2ccccc2NC1=O)Nc1cc(Cl)cc(Cl)c1 (stereo unspecified),–,79,–,41,64,–,–,TIM10 conf=–
COc1ccc(O)c(-c2cc(-c3cccs3)[nH]n2)c1,–,43,–,–,64,–,69,
O=C1CN(C(=O)c2c(F)cccc2F)C(c2ccccc2)c2cc(Br)ccc2N1 (stereo unspecified),–,–,–,–,–,·,·,
O=C(c1ccc2c(=O)n3c(nc2c1)CCCCC3)N1CCN(c2cccc(Cl)c2)CC1,–,–,–,–,–,·,·,
C[C@@]12C(=O)Nc3cc(Cl)ccc3C(=O)N1[C@H]1c3ccccc3OC[C@@H]1[C@@H]2c1ccccc1,–,–,–,–,–,·,·,
O=C(O)CCCCCN1C(=O)/C(=C\c2cn(-c3ccccc3)nc2-c2cccs2)SC1=S,–,–,–,–,–,·,·,
O=C(Cn1cnc2ccccc2c1=O)N1CCN(S(=O)(=O)c2ccc(F)cc2)CC1,–,–,–,–,–,·,·,
CC(C)(C)c1cc(S(=O)(=O)CCc2ccccn2)cc(C(C)(C)C)c1F,–,48,–,53,60,45,58,TIM10 conf=52
O=C(Cn1nc(-c2ccccc2)c2ccccc2c1=O)NN1CCOCC1,–,–,–,–,–,·,·,
Cc1cccc(/C(N)=N/OC(=O)c2ccco2)c1,–,42,–,–,59,32,43,
N#C/C(=C\c1cccnc1)C(=O)NC1CCCCC1,–,58,–,65,70,41,70,TIM10 conf=–
CCCCCCC(=O)N/N=C/c1ccc(Br)cc1,–,50,–,–,73,33,73,
Cc1ccccc1-n1nnnc1Sc1nnnn1-c1ccccc1,–,–,–,–,–,·,·,
COc1ccccc1NC(=O)Nc1ccc(-n2ccc(C(F)(F)F)n2)cc1,–,54,–,–,64,50,60,
O=C(O)/C(=C\c1ccccc1OC(F)F)Sc1nnc(-c2ccc(F)cc2)o1,–,71.0,–,58.8,70.3,75.1,70.8,TIM10 conf=68.5
Cc1[nH]c2ccccc2c1-c1nc(-c2ccc(Cl)cc2)nnc1-c1ccccc1,–,–,–,–,–,·,·,
c1cncc(-c2nnc(-c3cccnc3)nn2)c1,–,50,–,–,54,40,56,
c1ccc(N2CCCCC2)c(Nc2nc3ccccc3n3cnnc23)c1,–,–,–,–,–,·,·,
COc1ccc([N+](=O)[O-])c(S(=O)(=O)c2ccc(Cl)cc2)n1,–,75,–,83,53,73,86,TIM10 conf=94
COc1ccc(-c2csc(Nc3ccccc3)n2)cc1,–,46.2,–,61.1,54.2,36.8,47.6,TIM10 conf=43.3
CN1CCN(c2ccccc2NC(=O)c2ccc(-c3ccc(Br)cc3)o2)CC1,–,56.3,–,–,–,46.3,–,
O=Cc1c[nH]c2cccc(OCc3ccccc3)c12,–,59,·,–,54,30,–,
c1ccc(-c2nc(-c3cccs3)[nH]c2-c2ccccc2)cc1,–,–,–,–,–,·,·,
CN1CCN(S(=O)(=O)c2cccc(C(=O)Nc3cc(Cl)ccc3N3CCOCC3)c2)CC1,–,–,–,–,–,·,·,
SMILES,NLRP3 yeast inh,tim10-1 inh,CR mimetic SO,TIM10 inh,tim23-1 inh,tim10-1 conf,tim23-1 confirm,others
CC(C)Cc1nnc(NC(=O)C2CCCC2)s1,–,–,–,–,–,·,·,
O=C(N/N=C/c1cc(Br)c(Br)o1)c1ccc2c(c1)OCCO2,–,65,–,57,53,53,80,TIM10 conf=59
Cc1ccc(C2CC(c3ccc(Cl)cc3)=NNC2=O)cc1 (stereo unspecified),–,–,–,–,–,·,·,
Brc1ccc(-c2ccc(/C=N/Nc3nc(N4CCOCC4)nc(N4CCOCC4)n3)o2)cc1,–,–,–,–,–,·,·,
COc1ccc(C2c3ccc4ccccc4c3Oc3ncn(CCN4CCOCC4)c(=N)c32)cc1 (stereo unspecified),–,–,–,–,–,·,·,
CS/C(N)=N/N=C/c1cc(Br)cc(Br)c1O,–,47.3,–,71.3,75.8,61.4,78.6,TIM10 conf=61.2
CCOC(=O)c1ccccc1NC(=O)CSc1nnnn1C1CCCCC1,–,43,–,–,53,–,–,
